Screening results deposited in PubChem by National Center for Advancing Translational Sciences (NCATS).
Pol kappa inh: qHTS for Inhibitors of Polymerase Kappa | purified Pol kappa, fluorescent DNA synthesis assay, 10 min | Potency, µM (highest dose often 107 µM), without a hit: at the highest dose activity, negative = inhibition, actives largely listed as inhibitors | actives 0.53% (n = 400,000) | AID 588579, 2011; further: on the % scale 0 is the no-effect control and ±100 the full control effect
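50 nM final substrate added after 15 min RT preincubation of 10 nM Pol kappa with compound; fluorescence read at 0 and 10 min.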
WRN helicase inh: qHTS for Inhibitors of WRN Helicase | Potency, µM (top dose mostly 114 µM), for the others: at the top dose activity change, negative = inhibition, actives largely listed as inhibitors | WRN helicase unwinding, fluorescent forked duplex, kinetic | Bifunctional 3'-5' exonuclease/ATP-dependent helicase WRN (Homo sapiens), Q14191 | actives 0.46% (n = 360,000); further: on the % scale 0 is the no-effect control and ±100 the full control effect; nearly all actives have a fitted effect of over 55% in size
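Kinetic fluorescence helicase assay: unwinding of a quenched forked DNA duplex (100 nM final) with 2 mM ATP final raises red fluorescence (525/598 nm). Compounds sat 15 min at room temperature with 20 nM WRN beforehand.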
FEN1 inh: qHTS Assay for the Inhibitors of Human Flap endonuclease 1 (FEN1) | P39748 | Recombinant FEN1 flap cleavage, fluorescence, 15 min | Potency, µM (top dose mostly 114 µM), for the others: top-dose activity change, negative = inhibition, actives largely listed as inhibitors | actives 0.35% (n = 390,000); further: on the % scale 0 is the no-effect control and ±100 the full control effect; nearly all actives have a fitted effect of over 65% in size
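Potency values derive from four-parameter Hill fits of normalized qHTS data. The reaction used 10 nM FEN1 preincubated 15 min at room temperature with compound, then 50 nM DNA substrate, read at 0 and 15 min.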
Pol iota inh: qHTS for Inhibitors of Polymerase Iota. DNA polymerase iota (Homo sapiens), Q9UNA4. Pol iota fluorescent replication assay, 10 min. Potency, µM (doses to about 115 µM), without a hit: at the top dose activity, negative = inhibition, usual class: inhibitors. actives 1% (n = 390,000)
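Fluorescent replication assay read twice, at 0 min and 10 min after adding 50 nM (final) substrate. Enzyme (10 nM) and compounds were first incubated 15 min at room temperature; enzyme-free buffer wells were negative controls.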
Pol beta inh: qHTS Assay for Inhibitors of DNA Polymerase Beta | Pol beta primer extension/strand displacement, fluorescence kinetic | Potency, µM (doses to about 114 µM), inactives show top-dose activity change, negative = inhibition, usual class: inhibitors | actives 1.3% (n = 340,000) | AID 485314, 2010; further: on the % scale 0 is the no-effect control and ±100 the full control effect
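Reaction started by 50 nM substrate onto compound-treated Pol beta (10 nM, 15 min preincubation, room temperature); plates read at 0 min and 10 min. Normalized concentration-effect data fitted by four-parameter Hill equation.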
POLH inh: qHTS for Inhibitors of Polymerase Eta | recombinant Pol eta, fluorescent DNA replication assay | Potency, µM (highest dose often 114 µM), without a hit: at the highest dose activity change, negative = inhibition, most hits filed as inhibitors | actives 1.2% (n = 390,000); further: on the % scale 0 is the no-effect control and ±100 the full control effect
Target sequence (Q9Y253 whole entry, looked up): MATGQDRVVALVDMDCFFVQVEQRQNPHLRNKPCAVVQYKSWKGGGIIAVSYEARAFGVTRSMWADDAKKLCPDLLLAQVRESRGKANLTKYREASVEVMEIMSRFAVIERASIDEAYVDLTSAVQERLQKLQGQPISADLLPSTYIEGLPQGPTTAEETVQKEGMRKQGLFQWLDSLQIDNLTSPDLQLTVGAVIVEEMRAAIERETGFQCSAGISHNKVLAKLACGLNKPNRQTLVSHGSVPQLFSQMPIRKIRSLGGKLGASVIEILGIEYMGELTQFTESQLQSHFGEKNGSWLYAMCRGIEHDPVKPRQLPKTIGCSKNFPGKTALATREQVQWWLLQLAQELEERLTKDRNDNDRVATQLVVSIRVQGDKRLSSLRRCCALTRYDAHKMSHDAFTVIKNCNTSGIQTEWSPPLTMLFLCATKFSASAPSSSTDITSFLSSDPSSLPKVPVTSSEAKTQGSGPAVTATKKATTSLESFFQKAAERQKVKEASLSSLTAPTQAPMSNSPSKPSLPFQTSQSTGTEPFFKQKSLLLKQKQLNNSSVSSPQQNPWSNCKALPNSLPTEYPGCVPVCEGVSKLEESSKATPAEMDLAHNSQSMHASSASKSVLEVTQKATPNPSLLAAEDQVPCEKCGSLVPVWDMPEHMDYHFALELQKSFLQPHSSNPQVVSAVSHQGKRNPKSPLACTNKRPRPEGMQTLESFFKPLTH
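Pol eta (10 nM) was preincubated with compounds for 15 min at room temperature, after which fluorescent replication substrate (50 nM final) was added to start the reaction. Fluorescence was read kinetically at 0 and 10 min.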
Numbers without * were called inactive; ? = inconclusive; . = no result given; [ ] = another dose, or the depositor's remark. This is a sample that favours compounds with a hit; in the whole collection about 2.4% have one here. The call rests on the fitted dose curve; in most records, active means well fitted curve in the direction sought with a large enough effect; inconclusive means small, poorly fitted or top-dose-only effect, or another doubt; inactive means no such curve, though single readings can be large; an effect the other way counts as inactive or inconclusive. Potency means the concentration at half of the fitted maximal effect.

SMILES	Pol kappa inh	WRN helicase inh	FEN1 inh	Pol iota inh	Pol beta inh	POLH inh
O=C1C(=Cc2ccc(Br)o2)C(=O)c2ccccc21	?	8.9µM*	14µM*	1.1µM*	1.4µM*	0.79µM*
CN1CCC(N2CCN(c3cccc(C(F)(F)F)c3)CC2)CC1	1%	-1%	-18%	35µM*	2%	-8%
COc1cc(OC)c(C=CC(=O)c2ccccc2O)c(OC)c1	-8%	-29%	4%	14%	.	-21%
O=[N+]([O-])c1ccc(-[n+]2ccc3ccccc3c2)c([N+](=O)[O-])c1	79µM*	-12%[11.6 µM]	-21%	?	.	-25%
COC(=O)c1ccc(NC(=O)c2nc(SCc3ccccc3F)ncc2Cl)cc1	-2%	.	10%	54%	.	.
CCc1ccccc1NC(=O)CSc1nncn2c1cc1oc(C)cc12	-19%	.	-14%	8%	17%	-8%
CCN1/C(=C/C=C/C=C/C=C/c2sc3ccccc3[n+]2CC)Sc2ccccc21	-2%[60.1 µM]	-30%	-17%	?	-10%	-16%
O=C(O)CSc1c2c(nc3cc(C(=O)Nc4ccc(F)c(Cl)c4)ccc13)CCC2	?	.	-24%	50µM*	?	?
Nc1cnccn1	?	.	-5%	9%	.	.
Cc1cc2ccccc2cn1	4%	.	53%	-12%	.	.
O=C(O)c1cc(-n2cccc2)ccc1N1CCOCC1	?	3%[11.6 µM]	-3%	-28%[58.9 µM]	0%	50µM*
CCOC(=O)Cc1cc(=O)c2c(=O)n(-c3ccccc3)[nH]c2[nH]1	22µM*	-7%[57.1 µM]	-3%	22µM*	2%	-11%
Cc1nc2oc3c(NCC4CCCO4)ncnc3c2c2c1COC(C)(C)C2 (configuration not stated)	-3%	7%	-10%	30%	-25%	3%
O=[N+]([O-])c1ccc2nc(-c3ccc(Cl)cc3)n(OCc3ccccc3)c2c1	-4%	-16%	8%	17%	20%	-11%
CCCCN=C1NN=C(c2ccc3c(c2)OCCO3)CS1	2%	-4%	-18%	18%	25%	-16%
CC(C)(C)OC(=O)N1CCCC1C(=O)NC1COC2CC(n3cc(F)c(=O)[nH]c3=O)OC12 (configuration not stated)	16%	.	-1%	-2%	.	.
CCCN(CCC)c1ccc(/C=C/c2sc3ccccc3[n+]2CCCCI)cc1	?	.	?	79µM*	.	.
CCOC(=O)c1c(NC(C)=O)sc2c(OCC(O)CNC(C)(C)C)c(Br)ccc12 (configuration not stated)	-14%	47%	22µM*	?	0%	-18%
NC(=O)CCC1NC(=O)C(Cc2ccccc2)NC(=O)C(Cc2ccc(O)cc2)NC(=O)CCSSCC(C(=O)N2CCCC2C(=O)NC(CCCN=C(N)N)C(=O)NCC(N)=O)NC(=O)C(CC(N)=O)NC1=O (configuration not stated)	2%[19.4 µM]	.	.	.	.	.
Cc1cc(O)c(C(C)C)cc1C1(c2cc(C(C)C)c(O)cc2C)OC(=O)c2ccccc21	-4%	-5%[57.1 µM]	0%	-2%	5%	-26%
CC(C)=CCc1c(O)cc2oc3c(CC=C(C)C)c(O)c(O)c(CC=C(C)C)c3c(=O)c2c1O	79µM*	-7%[11.6 µM]	-35%	?	45µM*	40µM*
CCOc1ccccc1N(CC(=O)NCCSCc1ccco1)S(=O)(=O)c1ccccc1	?	-35%	1%	?	28µM*	?
O=C(Nc1nc2ccccc2[nH]1)c1ccc(F)cc1	0%	0%	-2%	-5%[58.9 µM]	4%	-7%
Fc1ccc(Nc2nc(-c3ccncc3)cs2)cc1	-19%	-7%	1%	86%	10µM*	5%
COc1ccc2c(c1)oc(=O)c1c3ccccc3[nH]c21	-26%	-1%	-13%	-26%	22µM*	-12%
COc1ccc(-c2cnc3c(NC(C)=O)cc(-c4cccc(C(=O)NCCN(C)C)c4)cn23)cc1OC	.	25µM*	.	.	.	.
CCOc1cc(-c2ccc(OC(=O)c3ccccc3)c(OC)c2)cc(=O)c2c(C)oc(C)c12	4%	.	10%	27%	-18%	-21%
